High-throughput results (PubChem)
Rows were chosen to be rich in hits. Some 2.4% of all compounds tested hit in one or more screens of this group.
POLK inh – qHTS for Inhibitors of Polymerase Kappa; purified Pol kappa, fluorescent DNA synthesis assay, 10 min; Potency, µM (top dose mostly 107 µM), inactives show top-dose activity, negative = inhibition, usual class: inhibitors; 400,000 tested, 0.53% active; further: on the % scale 0 is the no-effect control and ±100 the full control effect
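50 nM final substrate added after 15 min RT preincubation of 10 nM Pol kappa with compound; fluorescence read at 0 and 10 min.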
POLB inh – qHTS Assay for Inhibitors of DNA Polymerase Beta | P06746 | Pol beta primer extension/strand displacement, fluorescence kinetic | Potency, µM (highest dose often 114 µM), for the others: at the top dose activity change, negative = inhibition, usual class: inhibitors | 340,000 tested, 1.3% active; further: on the % scale 0 is the no-effect control and ±100 the full control effect
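Reaction started by 50 nM substrate onto compound-treated Pol beta (10 nM, 15 min preincubation, room temperature); plates read at 0 min and 10 min. Normalized concentration-effect data fitted by four-parameter Hill equation.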
KAT2A inh – qHTS Assay for Inhibitors of GCN5L2. GCN5L2 HAT assay, ThioGlo1 CoA-SH fluorescence. Potency, µM (series often up to 58.9 µM), for the others: top-dose activity change, negative = inhibition, most hits filed as inhibitors. 390,000 tested, 0.21% active; further: on the % scale 0 is the no-effect control and ±100 the full control effect
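ThioGlo1-coupled HAT assay: 20nM GCN5L2, 70uM acetyl-CoA, 75uM H3(1-25) peptide, pH 7.5. Fluorescence read at 340/540nm at start and after 20 min at room temperature.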
Pol iota inh – qHTS for Inhibitors of Polymerase Iota. Potency, µM (titrated, usually from 115 µM), for inactives: at the top dose activity, negative = inhibition, actives largely listed as inhibitors. 390,000 tested, 1% active. DNA polymerase iota (Homo sapiens), Q9UNA4. Pol iota fluorescent replication assay, 10 min
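Fluorescent replication assay read twice, at 0 min and 10 min after adding 50 nM (final) substrate. Enzyme (10 nM) and compounds were first incubated 15 min at room temperature; enzyme-free buffer wells were negative controls.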
Pol eta inh – qHTS for Inhibitors of Polymerase Eta; Potency, µM (series often up to 114 µM), for inactives: at the top dose activity change, negative = inhibition, most hits filed as inhibitors; 390,000 tested, 1.2% active; recombinant Pol eta, fluorescent DNA replication assay; AID 588591, 2011; further: on the % scale 0 is the no-effect control and ±100 the full control effect
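Pol eta at 10 nM preincubated with compounds 15 min at room temperature; reaction started with fluorescent substrate (50 nM final) and read kinetically at 0 and 10 min.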
GLS inh – qHTS for Inhibitors of Glutaminase (GLS); Glutaminase kidney isoform, mitochondrial (Homo sapiens), O94925; GLS enzymatic activity, qHTS titration; Potency, µM (highest dose often 45.5 µM), without a hit: top-dose activity change, negative = inhibition, most hits filed as inhibitors; 410,000 tested, 0.21% active; further: on the % scale 0 is the no-effect control and ±100 the full control effect
Target sequence (O94925 whole entry, looked up, canonical isoform): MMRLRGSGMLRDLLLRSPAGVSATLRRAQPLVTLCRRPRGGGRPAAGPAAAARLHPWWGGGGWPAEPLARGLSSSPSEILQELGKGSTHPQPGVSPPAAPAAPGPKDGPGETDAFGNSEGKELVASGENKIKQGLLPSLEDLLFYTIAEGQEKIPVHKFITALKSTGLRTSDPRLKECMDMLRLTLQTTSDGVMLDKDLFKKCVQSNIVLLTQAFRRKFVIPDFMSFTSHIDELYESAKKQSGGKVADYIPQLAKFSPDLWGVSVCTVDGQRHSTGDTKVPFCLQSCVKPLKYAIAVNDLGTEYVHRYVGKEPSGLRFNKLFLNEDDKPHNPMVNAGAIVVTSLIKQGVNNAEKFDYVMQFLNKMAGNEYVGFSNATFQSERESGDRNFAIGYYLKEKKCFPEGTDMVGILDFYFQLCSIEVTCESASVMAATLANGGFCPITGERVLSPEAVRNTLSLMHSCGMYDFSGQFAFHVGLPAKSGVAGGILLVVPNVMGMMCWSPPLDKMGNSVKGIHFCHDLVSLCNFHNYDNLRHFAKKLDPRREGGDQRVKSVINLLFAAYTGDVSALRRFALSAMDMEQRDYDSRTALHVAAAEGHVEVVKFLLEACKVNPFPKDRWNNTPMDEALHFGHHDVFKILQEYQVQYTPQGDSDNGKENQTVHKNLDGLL
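hKGA; 45 mM KH2PO4 pH 8.2 + 0.02% Tween-20; cpd via pin tool; 1 mM Gln soln; GluOx/HRP/Amplex Red; RT 30 min; fluor. t0 & final.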
The depositor's hits bear a star; [ ] = another dose, or the depositor's remark. The call rests on the fitted dose curve; in most records, active means well fitted inhibition curve with a large enough effect; inconclusive means small, poorly fitted or top-dose-only effect, or another doubt; inactive means no such curve, though single readings can be large or run the other way. Potency means the concentration at half of the fitted maximal effect.

For O=C(C=Cc1ccco1)c1ccco1 the results were POLK inh inconclusive, Pol iota inh inconclusive, Pol eta inh -1% and GLS inh 52%.
C=CC[C@H](c1ccc(F)cc1)N(CC(C)C)S(=O)(=O)C=C was read as POLK inh -23% and Pol iota inh 21%.
`CCS(=O)(=O)N1Cc2ccccc2CC1C(=O)NCCc1ccccc1` (stereo unspecified) gave POLK inh -7%, POLB inh 50µM*, KAT2A inh -5%, Pol iota inh inconclusive, Pol eta inh -14% and GLS inh 3%.
O=C(CSc1ncnc2nc[nH]c12)Nc1nnc(SCc2ccc(Cl)c(Cl)c2)s1 was read as POLK inh -15%, POLB inh 40µM*, KAT2A inh -4%, Pol iota inh inconclusive, Pol eta inh inconclusive and GLS inh 0%.
CCC(C)NS(=O)(=O)c1ccc(N2CCCCS2(=O)=O)cc1 (stereo unspecified) was read as POLK inh 0%[60.1 µM], POLB inh 4%, KAT2A inh -1%, Pol iota inh 18%, Pol eta inh -12% and GLS inh -6%.
S=c1[nH]nc(Nc2ccccc2Cl)s1 was read as POLK inh -19%, POLB inh -20%, KAT2A inh 25µM*, Pol iota inh 84%, Pol eta inh -17% and GLS inh inconclusive.
COc1ccc(NC(c2ccc(F)cc2)c2nnc(-c3ccccc3Cl)o2)cc1Cl (stereo unspecified) was read as POLK inh -2%, POLB inh inconclusive, KAT2A inh -5%, Pol iota inh 39%, Pol eta inh -19% and GLS inh -3%.
`C=CCOc1c(Cl)cc(CNc2ccc(N(C)C)cc2)cc1OC` gave POLK inh -20%, POLB inh -24%, KAT2A inh -10%, Pol iota inh 8.9µM*, Pol eta inh -6% and GLS inh 49%.
`Cc1[nH]c(=O)c(C#N)c2c1CCCC2` gave POLK inh -3%, POLB inh -18%, KAT2A inh -26%, Pol iota inh 11%, Pol eta inh 0% and GLS inh -3%.
Screening COc1cc(/C=N/NC(=O)c2cc(C3CC3)[nH]n2)ccc1O returned POLK inh 8%, POLB inh 2%, KAT2A inh -5%, Pol iota inh -1%, Pol eta inh -13% and GLS inh 17%.
Screening CCc1ccc(NC(=O)NNC(=O)c2cc3ccccc3cc2O)cc1 returned POLK inh inconclusive, POLB inh inconclusive, KAT2A inh -8%, Pol iota inh inconclusive, Pol eta inh -23% and GLS inh 2%.
Cc1cc(NC(=O)CSCc2ccc([N+](=O)[O-])cc2)no1 was read as POLK inh 13%, POLB inh 0%, KAT2A inh 19%, Pol iota inh 83%, Pol eta inh -17% and GLS inh 11%.
COc1ccccc1N(C(=O)CCl)c1cn(C(C)=O)c2ccccc12 was read as POLK inh -11%, POLB inh -8%, KAT2A inh -2%, Pol iota inh -10%, Pol eta inh 45µM* and GLS inh 3%.
Screening Cc1ccc(/C=C2\SC(=S)N(/N=C/c3cc([N+](=O)[O-])ccc3O)C2=O)o1 returned POLK inh 20µM*, POLB inh 8.9µM*, KAT2A inh inconclusive, Pol iota inh 4.5µM*, Pol eta inh 10µM* and GLS inh 17%.
Screening CCOc1cc(CNc2ccc(N(C)C)cc2)cc(Br)c1OCC(=O)NC(C)(C)C returned POLK inh -12%, POLB inh -23%, KAT2A inh -2%, Pol iota inh 8.9µM*, Pol eta inh -6% and GLS inh 40%.
